# Test results: ChEMBL document CHEMBL5606460, “ASAP - DENV-2 NS2B-NS3 protease fluorescence single point” (2024)
# In all, about 2,000 compounds went through this assay and about 110 (5.5%) showed an effect of 50% or more. The sample holds strong results, similar compounds and a random draw of the others, so the mix is not that of the screen.
# Target: Genome polyprotein (dengue virus type 2) (UniProt P29990)
# [1] = Thailand/16681/1984, Concentration 25.0 uM, Number of replicates 1.0
smiles,measurement,setting,value
CC(C)NC(=O)CN1CCN(C(=O)C2CCN(c3ccc(C=O)cc3)CC2)CC1,inhibition,[1],11.2%
Cc1cn2nnc(C(=O)N3CCC[C@H](c4nc(=O)[nH][nH]4)C3)c2c(=O)[nH]1,inhibition,"Thailand/16681/1984, Concentration 49.5 uM, Number of replicates 2.0, Standard deviation 1.1306810071407891 %",-1.83%
same,inhibition,"Thailand/16681/1984, Concentration 99.01 uM, Number of replicates 2.0, Standard deviation 1.1436614778388714 %",-1.38%
same,inhibition,"Thailand/16681/1984, Concentration 198.0 uM, Number of replicates 2.0, Standard deviation 0.31245549284811885 %",-1.83%
Cc1cc(CO)c2cccc(Cc3cccc(C(=O)N[C@H]4C[C@@H](O)C4)c3)c2n1,inhibition,"Thailand/16681/1984, Concentration 49.95 uM, Number of replicates 2.0, Standard deviation 0.3715430142368757 %",6.97%
same,inhibition,"Thailand/16681/1984, Concentration 99.9 uM, Number of replicates 2.0, Standard deviation 0.8666943057865014 %",29.2%
Cc1cc(CO)c2cccc(C[C@H](NC(=O)c3cc(C(F)F)nn3C)C(=O)O)c2n1,inhibition,"Thailand/16681/1984, Concentration 49.95 uM, Number of replicates 2.0, Standard deviation 1.4383595761786832 %",1.98%
same,inhibition,"Thailand/16681/1984, Concentration 99.9 uM, Number of replicates 2.0, Standard deviation 0.48778570830386186 %",5.89%
Cc1nc(N)c2cccc(Cl)c2n1,inhibition,"Thailand/16681/1984, Concentration 49.95 uM, Number of replicates 2.0, Standard deviation 5.075529174302592 %",-8.29%
same,inhibition,"Thailand/16681/1984, Concentration 99.9 uM, Number of replicates 2.0, Standard deviation 2.1313934403537464 %",-8.87%
COc1ccccc1N1CCN(C(=O)C2CCN(c3ccc(C=O)cc3)CC2)CC1,inhibition,[1],12.1%
O=C(Nc1cccc2cccnc12)C1CCNCC1,inhibition,"Thailand/16681/1984, Concentration 49.95 uM, Number of replicates 2.0, Standard deviation 0.4211783883506398 %",-0.871%
same,inhibition,"Thailand/16681/1984, Concentration 99.9 uM, Number of replicates 2.0, Standard deviation 1.2273405052219766 %",51.5%
NCCC(=O)Nc1cccc2cccnc12,inhibition,"Thailand/16681/1984, Concentration 49.95 uM, Number of replicates 2.0, Standard deviation 1.674842930068702 %",-9.45%
same,inhibition,"Thailand/16681/1984, Concentration 99.9 uM, Number of replicates 2.0, Standard deviation 2.956474982493684 %",-7.49%
N[C@@H]1CCCC[C@H]1C(=O)Nc1cccc2cccnc12,inhibition,"Thailand/16681/1984, Concentration 49.95 uM, Number of replicates 2.0, Standard deviation 3.2838754106489776 %",-8.7%
same,inhibition,"Thailand/16681/1984, Concentration 99.9 uM, Number of replicates 2.0, Standard deviation 3.148144351005342 %",-7.2%
Nc1nccc2cc(Br)ccc12,inhibition,"Thailand/16681/1984, Concentration 49.95 uM, Number of replicates 2.0, Standard deviation 5.1898726049351325 %",-2.94%
same,inhibition,"Thailand/16681/1984, Concentration 99.9 uM, Number of replicates 2.0, Standard deviation 6.552121336877266 %",-2.95%
COc1ccc(Cl)c2sc(NC(=O)c3ccccc3NS(=O)(=O)c3ccc(Cl)cc3)nc12,inhibition,"Thailand/16681/1984, Concentration 198.0 uM, Number of replicates 2.0, Standard deviation 9.166560145189157 %",8.28%
CC(C)Nc1nc2ccc(C(=O)Nc3nnc4cccnn34)cc2[nH]1,inhibition,"Thailand/16681/1984, Concentration 49.5 uM, Number of replicates 2.0, Standard deviation 0.47864102228875616 %",-2.54%
same,inhibition,"Thailand/16681/1984, Concentration 99.01 uM, Number of replicates 2.0, Standard deviation 0.9476878624230379 %",-0.35%
same,inhibition,"Thailand/16681/1984, Concentration 198.0 uM, Number of replicates 2.0, Standard deviation 0.5058242222917364 %",4.68%
Cc1cc(CO)c2cccc(Cc3cccc(NC(=O)Cc4c(C)c5c(=O)[nH]n(C)c5[nH]c4=O)c3)c2n1,inhibition,"Thailand/16681/1984, Concentration 49.95 uM, Number of replicates 2.0, Standard deviation 0.9721935995806666 %",38.4%
same,inhibition,"Thailand/16681/1984, Concentration 99.9 uM, Number of replicates 2.0, Standard deviation 1.6660426680996274 %",65.6%
Cc1cc(CO)c2cccc(NC(=O)Cc3c(C)c4c(=O)[nH]n(C)c4[nH]c3=O)c2n1,inhibition,"Thailand/16681/1984, Concentration 49.95 uM, Number of replicates 2.0, Standard deviation 1.6565788461475972 %",17.7%
same,inhibition,"Thailand/16681/1984, Concentration 99.9 uM, Number of replicates 2.0, Standard deviation 1.9416844060600267 %",32.2%
Cc1cc(CO)c2cccc(NC(=O)CC3CCNCC3)c2n1,inhibition,"Thailand/16681/1984, Concentration 49.95 uM, Number of replicates 2.0, Standard deviation 2.142909982415651 %",8.3%
same,inhibition,"Thailand/16681/1984, Concentration 99.9 uM, Number of replicates 2.0, Standard deviation 0.2007188026491294 %",53.9%
Cc1cc(CO)c2cccc(NC(=O)C[C@H]3CCCN3)c2n1,inhibition,"Thailand/16681/1984, Concentration 49.95 uM, Number of replicates 2.0, Standard deviation 1.87682580099837 %",7.72%
same,inhibition,"Thailand/16681/1984, Concentration 99.9 uM, Number of replicates 2.0, Standard deviation 2.520000533440925 %",13.9%
Cc1cc(CO)c2cccc(NC(=O)CC3CNC3)c2n1,inhibition,"Thailand/16681/1984, Concentration 49.95 uM, Number of replicates 2.0, Standard deviation 1.3762045228616064 %",7.76%
same,inhibition,"Thailand/16681/1984, Concentration 99.9 uM, Number of replicates 2.0, Standard deviation 1.6376626661863318 %",14.8%
Cc1cc(CO)c2cccc(Cc3cccc(NC(=O)CCC4CCNCC4)c3)c2n1,inhibition,"Thailand/16681/1984, Concentration 49.95 uM, Number of replicates 2.0, Standard deviation 1.9905342893580933 %",36.1%
same,inhibition,"Thailand/16681/1984, Concentration 99.9 uM, Number of replicates 2.0, Standard deviation 0.13016565259146895 %",90.2%
Cc1cc(CO)c2cccc(NCC3CCNCC3)c2n1,inhibition,"Thailand/16681/1984, Concentration 49.95 uM, Number of replicates 2.0, Standard deviation 0.8313641199663653 %",-6.22%
same,inhibition,"Thailand/16681/1984, Concentration 99.9 uM, Number of replicates 2.0, Standard deviation 1.3048073716258033 %",0.772%
Cc1cc(CO)c2cccc(Cc3ccccc3NC(=O)CCC3CCNCC3)c2n1,inhibition,"Thailand/16681/1984, Concentration 49.95 uM, Number of replicates 2.0, Standard deviation 0.7055143046624119 %",-4.33%
same,inhibition,"Thailand/16681/1984, Concentration 99.9 uM, Number of replicates 2.0, Standard deviation 1.236554143481246 %",6.21%
Cc1cc(CO)c2cccc(Cc3cccc(NC(=O)CNC4CC4)c3)c2n1,inhibition,"Thailand/16681/1984, Concentration 49.95 uM, Number of replicates 2.0, Standard deviation 1.5245757174015988 %",0.182%
same,inhibition,"Thailand/16681/1984, Concentration 99.9 uM, Number of replicates 2.0, Standard deviation 1.8285218036822166 %",7.46%
Cc1cc(CO)c2cccc(Cc3cccc(NC(=O)C[C@H]4CCCN4)c3)c2n1,inhibition,"Thailand/16681/1984, Concentration 49.95 uM, Number of replicates 2.0, Standard deviation 0.1263380443971036 %",-4.58%
same,inhibition,"Thailand/16681/1984, Concentration 99.9 uM, Number of replicates 2.0, Standard deviation 0.8674748654209231 %",-4.17%
Cc1cc(CO)c2cccc(Cc3ccccc3NC(=O)Cc3c(C)c4c(=O)[nH]n(C)c4[nH]c3=O)c2n1,inhibition,"Thailand/16681/1984, Concentration 49.95 uM, Number of replicates 2.0, Standard deviation 2.5458058686723866 %",22.5%
same,inhibition,"Thailand/16681/1984, Concentration 99.9 uM, Number of replicates 2.0, Standard deviation 1.6741240734205003 %",45.5%
Cc1cc(CO)c2cccc(NC(=O)CCC3CCNCC3)c2n1,inhibition,"Thailand/16681/1984, Concentration 49.95 uM, Number of replicates 2.0, Standard deviation 0.01891415691253689 %",99.7%
same,inhibition,"Thailand/16681/1984, Concentration 99.9 uM, Number of replicates 2.0, Standard deviation 0.03175377284289565 %",99.6%
Cc1cc(N)c2cccc(Br)c2n1,inhibition,"Thailand/16681/1984, Concentration 49.95 uM, Number of replicates 2.0, Standard deviation 5.849609152234285 %",-8.02%
same,inhibition,"Thailand/16681/1984, Concentration 99.9 uM, Number of replicates 2.0, Standard deviation 5.75747614138947 %",-7.97%
Cc1cc(CO)c2cccc(Cc3ccccc3NC(=O)Cc3c[nH]c4ccccc34)c2n1,inhibition,"Thailand/16681/1984, Concentration 49.95 uM, Number of replicates 2.0, Standard deviation 1.1797806526631314 %",5.6%
same,inhibition,"Thailand/16681/1984, Concentration 99.9 uM, Number of replicates 2.0, Standard deviation 0.9471475819719768 %",13.1%
